According to the supplement of paper PMC8253809:

Assays:
Experiment in all cases: growth inhibition (% activity, log2 RLU normalised to DMSO / staurosporine); higher = more growth inhibition
Settings in all cases: 33 µM
[1] = tested on: DIPGX29 (H3.3 K27M diffuse intrinsic pontine glioma line)
How it was run: (§1)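 Approved drugs, at a single final concentration of about 33 μM, were applied in triplicate to pHGG cell lines and H9-derived neural stem cells for 7 days at 37 °C, 5% CO2. The growth-inhibition value is the replicate median of log2-transformed CellTiter-Glo luminescence normalised per plate to % activity between solvent and positive control wells.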

[2] = tested on: DIPGX37 (H3.3 K27M diffuse intrinsic pontine glioma line)
How it was run: as §1

[3] = tested on: DIPGX7 (H3.3 K27M diffuse intrinsic pontine glioma line)
How it was run: as §1

[4] = tested on: DIPGX9 (diffuse intrinsic pontine glioma line)
How it was run: as §1

[5] = tested on: HGGX39 (paediatric high-grade glioma line)
How it was run: as §1

[6] = tested on: HGGX6 (H3.3 G34R paediatric high-grade glioma line)
How it was run: as §1

[7] = tested on: HNSC
How it was run: as §1

[8] = tested on: SUDIPGIV (diffuse intrinsic pontine glioma line)
How it was run: as §1

[9] = tested on: SUDIPGVI (diffuse intrinsic pontine glioma line)
How it was run: as §1

[10] = tested on: SUDIPGXIII (diffuse intrinsic pontine glioma line)
How it was run: as §1

Compound	growth inhibition [1] [%]	growth inhibition [2] [%]	growth inhibition [3] [%]	growth inhibition [4] [%]	growth inhibition [5] [%]	growth inhibition [6] [%]	growth inhibition [7] [%]	growth inhibition [8] [%]	growth inhibition [9] [%]	growth inhibition [10] [%]
CCCCCCCCCCCCCCCC(=O)O[C@@H]1[C@@H](O)[C@@H](O)[C@@H]([C@H](NC(=O)[C@@H]2C[C@@H](CCC)CN2C)[C@H](C)Cl)O[C@@H]1SC	0.38	-0.882	0.64	-0.0578	2.42	2.01	-1.46	1.12	0.759	-0.501
CCCCCCCCCCCCCCCC[N+](C)(C)CCN(Cc1ccc(OC)cc1)c1ncccn1	59.2	55.6	57.6	55.3	59.2	62	57.8	57.6	56.7	42.9
CC(=O)OCC(=O)[C@@]12OC(C)(C)O[C@@H]1C[C@H]1[C@@H]3C[C@H](F)C4=CC(=O)C=C[C@]4(C)[C@@]3(F)[C@@H](O)C[C@@]12C	0.7	2.1	-1.12	3.42	2.3	-0.607	5.54	-2.88	0.11	2.76
Nc1nc(N)nc(-c2cc(Cl)ccc2Cl)n1	-2.22	-3.47	-1.19	-0.993	-0.32	0.13	-4.65	-1.63	-0.709	-0.715
NCC1OC(OC2C(N)CC(N)C(OC3OC(CO)C(O)C(N)C3O)C2O)C(N)C(O)C1O (stereo not given)	-1.38	0.63	0.452	-1.1	1.6	-1.9	30.8	-0.143	-4.48	-1.57
CN(Cc1cnc2nc(N)nc(N)c2n1)c1ccc(C(=O)N[C@@H](CCC(=O)O)C(=O)O)cc1	1.2	1.21	2.57	0.922	3.95	1.8	2.32	-0.562	3.38	0.468
CC(C)(C)c1cc(C(C)(C)C)c(NC(=O)c2c[nH]c3ccccc3c2=O)cc1O	7.53	4.87	25.1	8.47	22.4	15.2	11.9	9.36	2.56	2.28
CCCS(=O)(=O)Nc1ccc(F)c(C(=O)c2c[nH]c3ncc(-c4ccc(Cl)cc4)cc23)c1F	0.0739	1.21	-0.987	0.227	-0.449	2.46	10.9	-3.02	1.21	1.79
CC(=O)NC[C@H]1CN(c2ccc(N3CCOCC3)c(F)c2)C(=O)O1	0.341	-2.02	0.521	1.07	3.34	1.89	6.16	4.69	1.21	1.55
CN(C)c1ccc(O)c2c1C[C@H]1C[C@H]3[C@H](N(C)C)C(=O)C(C(N)=O)=C(O)[C@@]3(O)C(=O)C1=C2O	-4.52	-0.19	0.692	-1.39	3.12	-2.93	5.14	2.56	-1.8	1.96
CCCCOc1ccc(CC(=O)NO)cc1	4.76	1.97	54.5	3.15	12.5	12.9	17.1	3.36	-3.3	-0.824
NC(=O)C(c1ccccc1)(c1ccccc1)[C@@H]1CCN(CCc2ccc3c(c2)CCO3)C1	2.96	2.86	0.954	1.04	4.33	2.82	1.33	0.535	2.52	0.646
CCCCN1CCCCC1C(=O)Nc1c(C)cccc1C (stereo not given)	-1.45	-1.09	-1.58	0.909	1.03	0.943	-1.77	-2.22	-1.08	7.3
Cn1c(=O)c2[nH]cnc2n(C)c1=O	-2.13	0.51	-0.294	-0.0831	-0.447	0.444	-5.61	-0.366	-2.69	-1.98
O=C(Oc1ccccc1C(=O)O)c1ccccc1O	-4.53	-1.4	0.584	-2.94	-1.64	-6.45	9.98	-3.17	-8.34	-0.246
COc1cc2c(cc1OC)C(=O)C(CC1CCN(Cc3ccccc3)CC1)C2 (stereo not given)	4.4	-6.1	3.13	-1.15	-1.59	0.576	9.45	-1.23	-7.35	-4.73
COc1nc(N)nc2c1ncn2[C@@H]1O[C@H](CO)[C@@H](O)[C@@H]1O	-0.0296	-1.39	-1.6	1.18	2.74	1	-1.01	0.63	0.545	-2.52
CCOC(=O)[C@H](CCc1ccccc1)N[C@H]1CCc2ccccc2N(CC(=O)O)C1=O	-0.274	-0.666	0.62	-1.51	-0.668	-3.48	0.9	-2.69	-7.43	-0.0284
CCN(CC)CCOC(=O)c1ccc(N)cc1	1.14	-1.44	2.21	1.17	3.11	0.874	2.07	1.58	1.31	0.856
CC(=O)NS(=O)(=O)c1ccc(NC(=O)c2ccccc2C(=O)O)cc1	-1.87	-0.137	-3.14	-1.16	-2.19	-0.75	-2.78	-2.4	-1.59	-0.151

Compound	growth inhibition [1] [%]	growth inhibition [2] [%]	growth inhibition [3] [%]	growth inhibition [4] [%]	growth inhibition [5] [%]	growth inhibition [6] [%]	growth inhibition [7] [%]	growth inhibition [8] [%]	growth inhibition [9] [%]	growth inhibition [10] [%]
CC(C)(CO)[C@@H](O)C(=O)NCCC(=O)O	-2.53	-0.522	-0.818	-0.68	-0.909	-0.397	-0.802	-0.366	-3.69	1.65
CN1CCOC(c2ccccc2)c2ccccc2C1 (stereo not given)	-3.82	-1.11	-0.00387	-2.6	-1.87	-4.34	19.3	-1.45	-8.5	2.52
Nc1nc2n[nH]nc2c(=O)[nH]1	14.5	13.2	14.4	22.6	17.5	13.7	56.2	32.2	1.16	1.25
NC(=O)N1c2ccccc2C=Cc2ccccc21	-0.706	3.98	0.653	1.56	1.28	0.945	2.65	0.457	1.8	-0.0848
COc1cc(OC)c(C(=O)CCCN2CCCC2)c(OC)c1	-0.72	1.82	0.0577	0.123	1.04	-0.405	-0.558	-0.0523	0.936	2.53
COc1cc([C@@H]2c3cc4c(cc3[C@@H](O[C@@H]3O[C@@H]5CO[C@@H](c6cccs6)O[C@H]5[C@H](O)[C@H]3O)[C@H]3COC(=O)[C@H]23)OCO4)cc(OC)c1O	22	1.57	29.9	47.9	14.2	23.6	59.9	48	10	20.7
Cc1cccn2c(=O)c(-c3nnn[nH]3)cnc12	0.15	-1.28	-0.946	0.426	1.29	-0.465	-1.69	-0.133	0.709	1.3
Clc1ccc(COC(Cn2ccnc2)c2ccc(Cl)cc2Cl)cc1 (stereo not given)	1.53	4.62	0.954	4	9.31	8.25	7.53	11.7	1.21	7.66
COC1=C(OC)C(=O)C(CCCCCCCCCCO)=C(C)C1=O	3.13	3.03	2.61	2.12	2.64	3.84	5.4	1.6	3.24	2.03
CC(C)c1nc(N(C)S(C)(=O)=O)nc(-c2ccc(F)cc2)c1C=CC(O)CC(O)CC(=O)O (stereo not given)	7.07	-1.35	16.7	4.14	24.4	15.9	73.3	21.5	-6.26	17
CCC(C)(C)c1ccc(CC(C)CN2C[C@@H](C)O[C@@H](C)C2)cc1 (stereo not given in full)	9.06	6.3	36.9	0.0137	15.3	11.1	8.57	11.7	-11.5	-7.54
COc1ccc(C2C(=O)c3ccccc3C2=O)cc1	-0.495	1.03	-0.141	0.658	-0.413	1.25	2.05	-1.32	-1.7	1.54
C[C@@H]1CCN(C(=O)CC#N)C[C@@H]1N(C)c1ncnc2[nH]ccc12	0.671	-1.72	0.986	-0.0672	1.55	-3.29	19.9	-0.0962	-2.08	1.44
Cc1nnc(NS(=O)(=O)c2ccc(N)cc2)s1	2.52	1.32	1.72	2.78	0.783	-1.19	44.8	2.1	1.77	-1.87
Cc1ccccc1C(OCCN(C)C)c1ccccc1 (stereo not given)	-0.515	0.826	-0.00592	1.44	2.28	1.66	-1.91	0.0322	0.905	1.58
C[C@]12C=CC(=O)C=C1CC[C@H]1[C@@H]3C[C@@H](O)[C@](O)(C(=O)CO)[C@@]3(C)C[C@H](O)[C@@]12F	0.877	1.05	-1.73	3.73	-0.649	-0.097	-1.58	-3.68	0.457	1.54
COc1cc(NC(C)CCCN)c2ncccc2c1 (stereo not given)	19.8	14	29.6	24.2	13	25.5	66.1	25.4	28.3	11.9
N[C@H](Cc1ccccc1)C(=O)O	1.07	4.02	1.99	1.11	3.77	0.895	14.5	3.32	2.63	2.11
NC(Cc1cc(I)c(Oc2cc(I)c(O)c(I)c2)c(I)c1)C(=O)O (stereo not given)	0.479	2.96	-0.171	1.28	2.01	-2.56	27.8	10.6	7.79	4.24
CCCC(=O)OCOC(=O)C1=C(C)NC(C)=C(C(=O)OC)C1c1cccc(Cl)c1Cl (stereo not given)	2.13	4.21	2.32	2.4	4.32	-0.314	31.7	2.85	3.35	-0.196
